{
  "source": "PubChem BioAssay AID1159580",
  "about": "(chemical genetic matrix, 2015)",
  "assay": "chemical genetic growth profiling, strain panel (AID 1159580);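 further: tested at 20 µM; growth read once vehicle control cultures reached saturation at 30 °C; 1 = growth at the plate median or of vehicle wells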",
  "details": "S. cerevisiae deletion strains, growth OD",
  "note": "Values joined by “and” are separate entries in the source; they are usually repeats but may differ in a detail not shown here. Identical values can stand only once. Screen size: about 5,500 compounds; about 2,000 (36%) were called active. Not shown: some 18% with an inconclusive outcome. No stated cut-off is given here; in the data, active means normalized growth mostly below about 0.91 (no sharp cut-off); inconclusive means no clear call, values can overlap the other calls; inactive means mostly above about 0.92. Some of the results follow.",
  "data": [
    {"smiles": "C[C@]12CCC3C(CC[C@H]4C[C@@H](O)CC[C@]34C)C1CCC2=O", "note": "(some centres undefined)", "values": [
      {"measurement": "normalized growth", "setting": "locus YAL021C, strain ccr4, stronger effect = lower value", "value": "0.854 (active)"},
      {"measurement": "normalized growth", "setting": "locus YAL026C, strain drs2, stronger effect = lower value", "value": "0.505 (active)"},
      {"measurement": "normalized growth", "setting": "locus YAL030W, strain snc1, stronger effect = lower value", "value": "1.01 (inactive)"},
      {"measurement": "normalized growth", "setting": "locus YBL061C, strain skt5, stronger effect = lower value", "value": "1.02 (inactive)"},
      {"measurement": "normalized growth", "setting": "locus YBR009C, strain hhf1, stronger effect = lower value", "value": "0.896 (active)"},
      {"measurement": "normalized growth", "setting": "locus YBR021W, strain FUR4, stronger effect = lower value", "value": "0.857 (inactive)"},
      {"measurement": "normalized growth", "setting": "locus YBR023C, strain chs3, stronger effect = lower value", "value": "0.989 (inactive)"},
      {"measurement": "normalized growth", "setting": "locus YBR171W, strain sec66, stronger effect = lower value", "value": "1.01 (inactive)"},
      {"measurement": "normalized growth", "setting": "locus YBR229C, strain ROT2, stronger effect = lower value", "value": "1.02 (inactive)"},
      {"measurement": "normalized growth", "setting": "locus YBR231C, strain swc5, stronger effect = lower value", "value": "1 (inactive)"},
      {"measurement": "normalized growth", "setting": "locus YBR279W, strain paf1, stronger effect = lower value", "value": "0.994 (inactive)"},
      {"measurement": "normalized growth", "setting": "locus YCL011C, strain gbp2, stronger effect = lower value", "value": "0.937 (inactive)"},
      {"measurement": "normalized growth", "setting": "locus YCL016C, strain dcc1, stronger effect = lower value", "value": "0.916 (inactive)"},
      {"measurement": "normalized growth", "setting": "locus YCL029C, strain bik1, stronger effect = lower value", "value": "0.842 (active)"},
      {"measurement": "normalized growth", "setting": "locus YCL061C, strain MRC1, stronger effect = lower value", "value": "0.961 (inactive)"},
      {"measurement": "normalized growth", "setting": "locus YCL069W, strain vba3, stronger effect = lower value", "value": "1.01 (inactive)"},
      {"measurement": "normalized growth", "setting": "locus YCR088W, strain abp1, stronger effect = lower value", "value": "1.05 (inactive)"},
      {"measurement": "normalized growth", "setting": "locus YDL005C, strain med2, stronger effect = lower value", "value": "1.03 (inactive)"},
      {"measurement": "normalized growth", "setting": "locus YDL035C, strain GPR1, stronger effect = lower value", "value": "0.697 (active)"},
      {"measurement": "normalized growth", "setting": "locus YDL040C, strain nat1, stronger effect = lower value", "value": "1.05 (inactive)"},
      {"measurement": "normalized growth", "setting": "locus YDL074C, strain BRE1, stronger effect = lower value", "value": "0.792 (inactive)"},
      {"measurement": "normalized growth", "setting": "locus YDL101C, strain DUN1, stronger effect = lower value", "value": "0.918 (inactive)"},
      {"measurement": "normalized growth", "setting": "locus YDL185W, strain tfp1, stronger effect = lower value", "value": "0.949 (inactive)"},
      {"measurement": "normalized growth", "setting": "locus YDL192W, strain arf1, stronger effect = lower value", "value": "0.838 (active)"},
      {"measurement": "normalized growth", "setting": "locus YDR001C, strain nth1, stronger effect = lower value", "value": "1.05 (inactive)"},
      {"measurement": "normalized growth", "setting": "locus YDR069C, strain doa4, stronger effect = lower value", "value": "0.979 (inactive)"},
      {"measurement": "normalized growth", "setting": "locus YDR101C, strain arx1, stronger effect = lower value", "value": "0.95 (inactive)"},
      {"measurement": "normalized growth", "setting": "locus YDR137W, strain rgp1, stronger effect = lower value", "value": "0.48 (active)"},
      {"measurement": "normalized growth", "setting": "locus YDR159W, strain sac3, stronger effect = lower value", "value": "0.938 (inactive)"},
      {"measurement": "normalized growth", "setting": "locus YDR162C, strain NBP2, stronger effect = lower value", "value": "0.585 (active)"},
      {"measurement": "normalized growth", "setting": "locus YDR195W, strain ref2", "value": "1.44 [resistant] (active)"},
      {"measurement": "normalized growth", "setting": "locus YDR297W, strain sur2, stronger effect = lower value", "value": "1.02 (inactive)"},
      {"measurement": "normalized growth", "setting": "locus YDR318W, strain mcm21, stronger effect = lower value", "value": "0.764 (active)"},
      {"measurement": "normalized growth", "setting": "locus YDR334W, strain swr1, stronger effect = lower value", "value": "1.08 (inactive)"},
      {"measurement": "normalized growth", "setting": "locus YDR335W, strain msn5, stronger effect = lower value", "value": "1.02 (inactive)"},
      {"measurement": "normalized growth", "setting": "locus YDR388W, stronger effect = lower value", "value": "0.935 (inactive)"},
      {"measurement": "normalized growth", "setting": "locus YDR392W, strain spt3, stronger effect = lower value", "value": "0.224 (active)"},
      {"measurement": "normalized growth", "setting": "locus YDR502C, strain sam2, stronger effect = lower value", "value": "0.749 (active)"},
      {"measurement": "normalized growth", "setting": "locus YEL003W, strain gim4, stronger effect = lower value", "value": "0.977 (inactive)"},
      {"measurement": "normalized growth", "setting": "locus YEL037C, strain rad23, stronger effect = lower value", "value": "1.03 (inactive)"},
      {"measurement": "normalized growth", "setting": "locus YEL061C, strain CIN8 (second series), stronger effect = lower value", "value": "1.04 (inactive)"},
      {"measurement": "normalized growth", "setting": "locus YEL061C, strain CIN8, stronger effect = lower value", "value": "0.908 (active)"},
      {"measurement": "normalized growth", "setting": "locus YER015W, strain faa2, stronger effect = lower value", "value": "1.04 (inactive)"},
      {"measurement": "normalized growth", "setting": "locus YER016W, strain bim1, stronger effect = lower value", "value": "1.03 (inactive)"},
      {"measurement": "normalized growth", "setting": "locus YER110C, stronger effect = lower value", "value": "1.03 (inactive)"},
      {"measurement": "normalized growth", "setting": "locus YER111C, strain swi4, stronger effect = lower value", "value": "1.03 (inactive)"},
      {"measurement": "normalized growth", "setting": "locus YER155C, strain BEM2 (second series), stronger effect = lower value", "value": "1 (inactive)"},
      {"measurement": "normalized growth", "setting": "locus YER155C, strain BEM2, stronger effect = lower value", "value": "0.856 (active)"},
      {"measurement": "normalized growth", "setting": "locus YER167W, strain BCK2, stronger effect = lower value", "value": "0.872 (active)"},
      {"measurement": "normalized growth", "setting": "locus YFR010W, strain ubp6, stronger effect = lower value", "value": "0.9 (active)"},
      {"measurement": "normalized growth", "setting": "locus YGL078C, strain dbp3, stronger effect = lower value", "value": "0.931 (inactive)"},
      {"measurement": "normalized growth", "setting": "locus YGL086W, strain mad1, stronger effect = lower value", "value": "0.9 (active)"},
      {"measurement": "normalized growth", "setting": "locus YGL167C, strain pmr1, stronger effect = lower value", "value": "1.03 (inactive)"},
      {"measurement": "normalized growth", "setting": "locus YGL173C, strain kem1, stronger effect = lower value", "value": "0.943 (inactive)"},
      {"measurement": "normalized growth", "setting": "locus YGL227W, strain vid30, stronger effect = lower value", "value": "1.06 (inactive)"},
      {"measurement": "normalized growth", "setting": "locus YGL240W, strain doc1, stronger effect = lower value", "value": "0.968 (inactive)"},
      {"measurement": "normalized growth", "setting": "locus YGL248W, strain PDE1, stronger effect = lower value", "value": "0.696 (active)"},
      {"measurement": "normalized growth", "setting": "locus YGL253W, strain hxk2, stronger effect = lower value", "value": "0.87 (active)"},
      {"measurement": "normalized growth", "setting": "locus YGR078C, strain PAC10, stronger effect = lower value", "value": "0.843 (active)"},
      {"measurement": "normalized growth", "setting": "locus YGR135W, strain pre9, stronger effect = lower value", "value": "0.711 (active)"},
      {"measurement": "normalized growth", "setting": "locus YHR013C, strain ard1, stronger effect = lower value", "value": "0.899 (inactive)"},
      {"measurement": "normalized growth", "setting": "locus YHR027C, strain rpn1, stronger effect = lower value", "value": "1.03 (inactive)"},
      {"measurement": "normalized growth", "setting": "locus YHR030C, strain SLT2, stronger effect = lower value", "value": "0.785 (active) and 0.897 (inactive)"},
      {"measurement": "normalized growth", "setting": "locus YHR079C, strain IRE1 (second series), stronger effect = lower value", "value": "0.94 (inactive)"},
      {"measurement": "normalized growth", "setting": "locus YHR079C, strain IRE1, stronger effect = lower value", "value": "0.893 (inactive)"},
      {"measurement": "normalized growth", "setting": "locus YHR094C, strain hxt1, stronger effect = lower value", "value": "1.03 (inactive)"},
      {"measurement": "normalized growth", "setting": "locus YHR129C, strain ARP1, stronger effect = lower value", "value": "0.766 (active)"},
      {"measurement": "normalized growth", "setting": "locus YHR142W, strain chs7, stronger effect = lower value", "value": "0.853 (active)"},
      {"measurement": "normalized growth", "setting": "locus YHR200W, strain rpn10, stronger effect = lower value", "value": "0.883 (active)"},
      {"measurement": "normalized growth", "setting": "locus YIL066C, strain RNR3, stronger effect = lower value", "value": "0.628 (active)"},
      {"measurement": "normalized growth", "setting": "locus YIL073C, strain SPO22, stronger effect = lower value", "value": "0.735 (inactive)"},
      {"measurement": "normalized growth", "setting": "locus YIL125W, strain kgd1, stronger effect = lower value", "value": "0.98 (inactive)"},
      {"measurement": "normalized growth", "setting": "locus YIR030C, strain dcg1, stronger effect = lower value", "value": "0.868 (active)"},
      {"measurement": "normalized growth", "setting": "locus YJL092W, strain hpr5, stronger effect = lower value", "value": "0.988 (inactive)"},
      {"measurement": "normalized growth", "setting": "locus YJL095W, strain BCK1 (second series), stronger effect = lower value", "value": "0.923 (inactive)"},
      {"measurement": "normalized growth", "setting": "locus YJL095W, strain BCK1, stronger effect = lower value", "value": "0.309 (active) and 0.911 (inactive)"},
      {"measurement": "normalized growth", "setting": "locus YJL115W, strain asf1, stronger effect = lower value", "value": "1.04 (inactive)"},
      {"measurement": "normalized growth", "setting": "locus YJL129C, strain trk1, stronger effect = lower value", "value": "0.948 (inactive)"},
      {"measurement": "normalized growth", "setting": "locus YJL134W, strain LCB3, stronger effect = lower value", "value": "1.02 (inactive)"},
      {"measurement": "normalized growth", "setting": "locus YJL154C, strain vps35, stronger effect = lower value", "value": "1.06 (inactive)"},
      {"measurement": "normalized growth", "setting": "locus YJL164C, strain tpk1, stronger effect = lower value", "value": "0.859 (active)"},
      {"measurement": "normalized growth", "setting": "locus YJL166W, strain qcr8, stronger effect = lower value", "value": "0.877 (active)"},
      {"measurement": "normalized growth", "setting": "locus YJL168C, strain set2, stronger effect = lower value", "value": "1.03 (inactive)"},
      {"measurement": "normalized growth", "setting": "locus YJL187C, strain SWE1 (second series), stronger effect = lower value", "value": "0.796 (active)"},
      {"measurement": "normalized growth", "setting": "locus YJL187C, strain SWE1, stronger effect = lower value", "value": "1.03 (inactive)"},
      {"measurement": "normalized growth", "setting": "locus YJR043C, strain POL32, stronger effect = lower value", "value": "0.895 (inactive)"},
      {"measurement": "normalized growth", "setting": "locus YJR066W, strain TOR1, stronger effect = lower value", "value": "0.875 (inactive)"},
      {"measurement": "normalized growth", "setting": "locus YJR075W, strain HOC1, stronger effect = lower value", "value": "0.857 (active)"},
      {"measurement": "normalized growth", "setting": "locus YKL009W, strain mrt4, stronger effect = lower value", "value": "0.832 (active)"}
    ]}
  ]
}
